Measured values reported in PubChem BioAssay (NCI).
About 83,000 compounds went through this panel and 20% of them were active in at least one assay; those are over-represented in the sample as a whole.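 Cells were grown in 96-well plates and exposed to the test compound at a single concentration for 48 hours; results are reported as percent growth, with values below 10 considered active.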 Values without a mark were called inactive. Activity calls are given as the source filed them.

These compounds were tested on HL-60(TB) leukemia (assay: NCI-60 one-dose screen, 48 h (100 = growth as untreated, 0 = no growth, -100 = all killed)). Settings: 10 µM unless noted.

Structure (SMILES)	growth
CC(=O)CSC(C)=O	102%
O=C(Cc1ccccc1)c1ccc(O)c(Cl)c1	-21.1% (active)
COc1ccc(C2=NNC(c3sc(Cl)nc3Cl)C2)cc1 (configuration not stated)	85.8%
CC(C)(C)CC(C)(C)Nc1c(-c2ccc3c(c2)OCO3)nc2cnccn12	77.8%
CNC(=O)c1cc(Oc2ccc(NC(=O)c3[nH]c(SC)nc3-c3ccc(F)cc3)cc2)ccn1	78.6%
CCOC(=O)C(Cc1ccc(OC)cc1)C(=O)OCC	3.77% (active)
Cc1ccc(-n2nc(C(C)(C)C)cc2NC(=O)NCc2cc(F)ccc2Oc2ccc3c(cnn3CCO)c2)cc1	-1.84% (active)
O=c1cc(-c2ccccc2)[nH]c2ccccc12	45%
O=C(Nc1cc(F)cc2cccnc12)c1cnc(N2CCNCC2)cn1	77.1%
CC(=O)Nc1ccc(-c2ccc3c(c2)NC(=O)/C3=C\c2ccc[nH]2)cc1	95.5%
COc1cc(-c2nc3ccccc3[nH]2)ccc1OCC(=O)N=Nc1c(O)[nH]c2ccccc12	79.8%
COc1cc2c(cc1-c1c(C)noc1C)ncc1nc(C3CCCCC3)n([C@H](C)COC(F)F)c12	31%
